Assay outcomes as filed in PubChem.
Rows were chosen to be rich in hits. Some 2.2% of all compounds tested hit in one or more screens of this group.
Abeta yeast res – A-beta toxicity reversal in yeast; 410,000 tested, 0.063% active; yeast expressing A-beta42, growth rescue, OD600, 48 h; response scale: 0% DMSO, 100% iron-clioquinol control; Potency, µM (highest dose often 46.1 µM), hits mostly activators; AID 1347071; further: nearly all actives have a fitted effect of over 55% in size
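Yeast growth medium received pinned compounds, then yeast cells expressing toxic A-beta were added; plates incubated at 30 C for 48 hr. Growth read as absorbance at 600 nm, normalized to DMSO and equimolar FeCl3 plus clioquinol controls.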
Mito fusion act – blocks mitochondrial division or promotes mitochondrial fusion; AID 485298; 320,000 tested, 0.23% active; S. cerevisiae fusion-defective mutant growth rescue, CellTiterGlo 48 h; Potency, µM (series often up to 46.1 µM), for inactives: top-dose growth rescue (activation), most hits filed as activators; further: % of control where 0% means no effect; nearly all actives have a fitted effect of over 45% in size
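Temperature-sensitive fusion-defective S. cerevisiae (e.g. fzo1-1, mgm1-5) were grown with compound in YPEG medium (3% ethanol, 3% glycerol) for 48 hours at 37C. Growth rescue was measured as viability by CellTiterGlo luminescence after 10 minutes at ambient.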
aSyn rescue – inhibitors of alpha-synuclein toxicity in yeast; Yeast expressing alpha-synuclein, growth rescue, BacTiter-Glo, 24 h; 370,000 tested, 0.14% active; Potency, µM (highest dose often 46.1 µM), without a hit: at the highest dose growth rescue (activation), actives largely listed as activators; further: % of control where 0% means no effect; nearly all actives have a fitted effect of over 65% in size
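Galactose-induced alpha-syn yeast (OD600=0.02, raffinose-pregrown) + pinned cpd, 24 hr, 30 deg C; growth by BacTiter-Glo luminescence. Growth restoration scores as activation.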
TDP43 rescue – inhibitors of TDP-43 toxicity in yeast; TDP-43 expressing yeast growth rescue, BacTiter-Glo, 24 h; Potency, µM (series often up to 46.1 µM), inactives show at the highest dose growth rescue (activation), usual class: activators; 410,000 tested, 1.8% active; AID 652104; further: % of control where 0% means no effect; nearly all actives have a fitted effect of over 50% in size
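Growth rescue of TDP-43-toxic yeast measured as ATP luminescence (BacTiter-Glo). Cells grown to mid-log in raffinose, induced in galactose at OD600=0.02, exposed to compound 24 hr at 30 deg C.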
FUS yeast rescue – suppressors of FUS proteinopathy in yeast. 390,000 tested, 0.24% active. AID 1347120. Potency, µM (series often up to 76.6 µM), actives largely listed as activators. S. cerevisiae FUS-expressing, growth rescue, OD600, 24 h;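 further: plate controls were DMSO vehicle for no effect and reference control for full effect; nearly all actives have a fitted effect of over 55% in size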
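Yeast expressing FUS under galactose induction, OD 0.005 in 2% galactose medium; compounds in a dilution series, 24 h at 30C. Growth rescue by absorbance at 600 nm; CP55940 positive control, DMSO negative.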
Numbers without * were called inactive; [ ] = dose if it differs, or a comment. The call rests on the fitted dose curve; in most records, active means well fitted curve in the direction sought with a large enough effect; inconclusive means small, poorly fitted or top-dose-only effect, or another doubt; inactive means no such curve, though single readings can be large; an effect the other way counts as inactive or inconclusive. Potency means the concentration at half of the fitted maximal effect.

What do the screens show for `CCCOc1ccc2c3c(c(=O)oc2c1OCCC)CCCC3`?
Abeta yeast res: inactive; Mito fusion act: -0.6%; aSyn rescue: -15.4%; TDP43 rescue: 19.1%; FUS yeast rescue: inactive

Results for O=C(CCc1ccccc1)N[C@H]1C(=O)CCC[C@]12C(=O)N(Cc1ccccc1)c1ccccc12 ?
FUS yeast rescue: inactive

How did O=C(CN1C(=O)COc2ccc(S(=O)(=O)N3CCOCC3)cc21)Nc1ccc(F)c(Cl)c1 do in these assays?
Abeta yeast res: inactive; TDP43 rescue: -0.6%; FUS yeast rescue: inactive

What do the screens show for `COc1ccccc1N1CCN(C(=O)NCc2ccc(Cl)cc2)CC1`?
Abeta yeast res: inactive; Mito fusion act: -1.5%; aSyn rescue: 11.3%; TDP43 rescue: 13.7%; FUS yeast rescue: inactive

Results for COc1ccc(C(=O)Nc2nc3n(n2)C(c2ccc(F)cc2)C=C(c2ccc(Cl)cc2)N3)cc1 (stereo not given) ?
Abeta yeast res: inactive; TDP43 rescue: 0.0%[9.22 µM]; FUS yeast rescue: inconclusive

How did CC(C)CC1Nc2ncnc(N3CCOCC3)c2N(Cc2ccc(Br)cc2)C1=O (stereo not given) do in these assays?
Abeta yeast res: inactive; Mito fusion act: 7.8%; aSyn rescue: 0.5%; TDP43 rescue: 4.0%; FUS yeast rescue: inactive

How did COc1ccc(-c2ccc(=O)n(CC(=O)NCCc3ccccc3)n2)cc1 do in these assays?
Abeta yeast res: inactive; TDP43 rescue: inconclusive; FUS yeast rescue: inactive

Results for c1ccc(-c2ccc(CNc3nc(-c4ccccn4)nnc3-c3ccccc3)cc2)cc1 ?
FUS yeast rescue: 20µM*

How did CCc1ccc(NC(=O)c2noc(C(C)C)c2[N+](=O)[O-])cc1 do in these assays?
Abeta yeast res: inactive; Mito fusion act: -1.9%; aSyn rescue: 2.0%; TDP43 rescue: 11.2µM*; FUS yeast rescue: inactive

What do the screens show for `CCCCc1cc(=O)oc2cc(OS(C)(=O)=O)ccc12`?
Abeta yeast res: inactive; Mito fusion act: 15.8µM*; aSyn rescue: 13.3%; TDP43 rescue: inconclusive; FUS yeast rescue: inactive

Results for CN(C(=S)NC1CCCCC1)C1(c2ccccc2Cl)CCCCC1=O (stereo not given) ?
Abeta yeast res: inconclusive; Mito fusion act: 20µM*; aSyn rescue: 1.5%; TDP43 rescue: -10.9%[9.22 µM]; FUS yeast rescue: inactive

Results for Oc1ccc(-c2nccc(-c3cccs3)n2)cc1 ?
Abeta yeast res: inactive; Mito fusion act: 6.4%; aSyn rescue: -2.1%; TDP43 rescue: 12.6µM*; FUS yeast rescue: inactive

How did CCOC(=O)/C(=N\Nc1cccc(Cl)c1)Sc1nnc(-c2ccc(OC)cc2)n1C do in these assays?
Abeta yeast res: inactive; Mito fusion act: 14.0%; aSyn rescue: -0.2%; TDP43 rescue: 31.6µM*

What do the screens show for `COc1cc(NC(=O)C2CCCN(S(=O)(=O)c3cc(OC)ccc3OC)C2)cc(OC)c1` (stereo not given)?
FUS yeast rescue: inactive

What do the screens show for `CC1(C)Cc2c(C#N)c(N3CCOCC3)nc(-c3ccccc3)c2CO1`?
Abeta yeast res: inactive; Mito fusion act: 9.4%; aSyn rescue: -2.9%; TDP43 rescue: 20.1%; FUS yeast rescue: inactive

Results for O=C(Nc1ccc(N2CCOCC2)cc1)C1CCN(C(=O)OCc2ccccc2)CC1 ?
Abeta yeast res: inactive; Mito fusion act: 2.4%; aSyn rescue: -2.2%; TDP43 rescue: 6.7%; FUS yeast rescue: inactive

What do the screens show for `Clc1ccc(SCNc2ccccc2Cl)cc1`?
Abeta yeast res: inactive; Mito fusion act: 14.1%; aSyn rescue: -17.1%; TDP43 rescue: -7.8%; FUS yeast rescue: inactive

Results for CCC1Nc2ncnc(N3CCc4ccccc4C3)c2N(Cc2ccc(Cl)cc2)C1=O (stereo not given) ?
Abeta yeast res: inactive; aSyn rescue: 17.4%; TDP43 rescue: 7.1%; FUS yeast rescue: inconclusive

How did Cc1cc(C(=O)N2CCc3c([nH]c4ccccc34)C2c2cccc(Cl)c2)nn1C (stereo not given) do in these assays?
Abeta yeast res: inactive; Mito fusion act: 5.01µM*; aSyn rescue: 1.9%; TDP43 rescue: 9.7%; FUS yeast rescue: inactive

What do the screens show for `O=C(/C(=N/O)c1ccccc1)c1ccccc1`?
Abeta yeast res: inactive; aSyn rescue: 5.5%; TDP43 rescue: 22.4µM*; FUS yeast rescue: inactive

Results for O=C(COCc1cc(-c2cccs2)on1)NCc1ccccc1Cl ?
Abeta yeast res: inactive; TDP43 rescue: 12.6µM*; FUS yeast rescue: inactive
